This is one part of a sample in which hits are shown more often than they occur.
TTR transcr act – activators of transthyretin transcription; SH-SY5Y TTR promoter Gaussia luciferase, luminescence; 100% = recombinant luciferase protein wells; activation, % at 16.7 µM; 1.3% of 92,000 active;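 active = activation above the mean of all tested compounds plus 3 SD, cut at about 9.5% in these data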;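 note: cells exposed to compounds for one day before reading; 0% = median of all test compound wells on the plate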
TTR inh HuH7 – decreases TTR transcription in HuH7 cells in activator counter-screen. shares compounds with TTR transcr act. HuH7 TTR promoter-Gaussia luciferase reporter, luminescence. inhibition, % at 16.7 µM. 4% of 1,100 active. AID 1117279;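 active = average inhibition above the solvent-only control wells' mean plus 3 SD, cut at about 15% in these data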;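 note: 0% = cells with DMSO only and 100% = cells with inhibitor control FD; inhibitors lower well luminescence so higher value means more inhibition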
TTR up confirm – confirmation of human transthyretin transcription activators | shares compounds with TTR transcr act | SHSY5Y TTR promoter Gaussia luciferase, luminescence; 100% = purified Lucia enzyme wells, no cells | activation, % at 16.7 µM | 1,100 tested, under 10 active | AID 1117280;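 active = mean activation above a set limit taken from the earlier primary screen, cut at about 11% in these data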;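 note: 0% = DMSO-treated cells and 100% = recombinant Lucia luciferase without cells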
Active calls of the source: *.

How did COc1ccc(NC(=O)CSc2nc(N)c(NC(=O)c3ccccc3F)c(=O)[nH]2)cc1 do in these assays?
TTR transcr act: -1

What do the screens show for `CC(C)NCCOCCOc1ccc(Cl)cc1Br`?
TTR transcr act: 0

What do the screens show for `COC(=O)C(CC(=O)CNC(=O)c1ccccc1)NC(=O)c1ccccc1` (stereo not drawn)?
TTR transcr act: 1

How did COC(=O)[C@]12C[C@H](CC(=O)NCc3ccc(C)o3)C(=O)N(Cc3ccc(Cl)cc3Cl)C1=C[C@H](COCc1ccccc1)O[C@@H]2C do in these assays?
TTR transcr act: 0

How did COc1ccc2c3c([nH]c2c1)[C@]1(NCC3)C(=O)N(C)c2ccc(Cl)cc21 do in these assays?
TTR transcr act: 3

What do the screens show for `C[C@@H]1CN([C@@H](C)COC(=O)C(C)(C)C)C(=O)c2cc(NC(=O)Nc3ccccc3)ccc2O[C@@H](C)CCCCO[C@H]1CN(C)S(=O)(=O)c1ccc(F)cc1`?
TTR transcr act: 0

How did Nc1[nH]c(C(=O)c2ccccc2)c(-c2ccc(O)cc2)c1C(=O)NCCc1c[nH]c2ccccc12 do in these assays?
TTR transcr act: -2

How did CC(C)C[C@H](NC1(C(=O)NC2CCCCC2)CCN(C(=O)OC(C)(C)C)CC1)C(=O)NCCc1c[nH]c2ccccc12 do in these assays?
TTR transcr act: 7

Results for CC(=O)Nc1cccc(-c2csc(N)n2)c1 ?
TTR transcr act: 9.7*; TTR inh HuH7: -13; TTR up confirm: 0

How did CCCC1CCC2(CCCN2CCOC(=O)Nc2ccccc2OC)CC1 (stereo not drawn) do in these assays?
TTR transcr act: 1

What do the screens show for `CC1(C)CC(=O)C=C(c2ccc(OC(F)(F)F)cc2)C1`?
TTR transcr act: 12*; TTR inh HuH7: -5; TTR up confirm: -1

What do the screens show for `O=C(Nc1ccc(Cl)cc1)C1Cc2c(-c3ccc(Cl)cc3)ccnc2O1` (stereo not drawn)?
TTR transcr act: 1

Results for O=C(N1CCc2ccccc2C1)n1cc(C(O)(c2ccccc2)c2ccccc2)nn1 ?
TTR transcr act: -1

What do the screens show for `COC(=O)[C@@]1(C(C)C)N=C(c2cc(OC)c(OC)c(OC)c2)[C@]2(O1)C(=O)N(Cc1cn(Cc3ccccc3)nn1)c1ccc(F)cc12`?
TTR transcr act: 0

Results for COc1ccc(/C=C/C(=O)OCC(=O)c2ccc3c(c2)NC(=O)CO3)c(OC)c1 ?
TTR transcr act: 0

How did CC(C)(C)CCNc1nc(-c2ccccn2)nnc1-c1ccccc1 do in these assays?
TTR transcr act: 2

Results for CCOC(=O)c1cnc(-c2ccccc2)nc1N1CCOCC1 ?
TTR transcr act: -1

What do the screens show for `CCC(CC)C(=O)Nc1cc(=O)n(C)c(=O)n1C`?
TTR transcr act: -1

What do the screens show for `COc1ccc2[nH]c3c(c2c1)CCN[C@]31C(=O)Nc2ccccc21`?
TTR transcr act: 0

Results for Clc1cccc(Nc2nc(N3CCOCC3)nc(N3CCOCC3)n2)c1 ?
TTR transcr act: 2

How did Cc1ccc(NC(=O)OC2CC3CC2[C@H]2CCCCN2[C@H]3Cc2ccccc2)cc1 (stereo partly drawn) do in these assays?
TTR transcr act: 0

What do the screens show for `CC1CCCC(C)N1C(=O)COC(=O)c1ccc[nH]c1=O` (stereo not drawn)?
TTR transcr act: -2

What do the screens show for `Cc1ccc(-c2cc(C(=O)N/N=C/C=C/c3ccccc3)n[nH]2)s1`?
TTR transcr act: 13*; TTR inh HuH7: -32; TTR up confirm: 0

How did Cc1cc(N=O)no1 do in these assays?
TTR transcr act: -1

What do the screens show for `COC(=O)[C@]12C[C@H](CC(=O)N3CCN(C(=O)C4CC4)CC3)C(=O)N(Cc3ccc(Cl)cc3Cl)C1=C[C@H](C1CCCC1)O[C@@H]2C`?
TTR transcr act: 2

Results for C[C@H](CO)N1C[C@H](C)[C@@H](CN(C)C(=O)NC2CCCCC2)OCc2cn(nn2)CCCC1=O ?
TTR transcr act: 0

Results for COc1ccc2[nH]cc(C(=O)CN3CCC(C)CC3)c2c1 ?
TTR transcr act: 0

Results for COC(=O)[C@]12C[C@H](CC(=O)N3CCCC3)C(=O)N(Cc3cccc4ccccc34)C1=C[C@H](C(C)C)O[C@@H]2C1CC1 ?
TTR transcr act: 1

What do the screens show for `CCS(=O)(=O)Nc1ccc(-c2nnc(SCC(=O)OC)o2)cc1`?
TTR transcr act: 10*; TTR inh HuH7: -7; TTR up confirm: 0

How did COc1cccc(NC(=O)N(C2CCCCC2)C(C)c2cccs2)c1 (stereo not drawn) do in these assays?
TTR transcr act: 13*; TTR inh HuH7: -11; TTR up confirm: -1

What do the screens show for `COCCN(CC(=O)Nc1cccc(C)c1C)C(=O)Cc1cccs1`?
TTR transcr act: 5

What do the screens show for `Cc1ccccc1Cn1ccc2ccc(-c3ccc4ccn(Cc5ccccc5)c4c3)cc21`?
TTR transcr act: -1

Results for Nc1nc(SCCO)[nH]c(=O)c1NC(=O)c1ccccc1F ?
TTR transcr act: 20*; TTR inh HuH7: -12; TTR up confirm: 0

How did Cc1oc(-c2ccccc2)cc1C(=O)NC1CCN(Cc2ccccc2)CC1 do in these assays?
TTR transcr act: 9.8*; TTR inh HuH7: 0; TTR up confirm: 0

What do the screens show for `O=C(Nc1cccs1)OC1CC2CC1[C@H]1CCCCN1C2` (stereo partly drawn)?
TTR transcr act: -1

How did O=C(CSc1nnc(NC(=O)c2ccco2)s1)NCc1ccc2c(c1)OCO2 do in these assays?
TTR transcr act: 21*; TTR inh HuH7: -7; TTR up confirm: 1

How did C[C@H]1[C@@H](OC(=O)NCc2cccc(C(F)(F)F)c2)CC[C@@]23CCCN2C(=O)CCC[C@@H]13 do in these assays?
TTR transcr act: 3

How did NC(=O)C1CCN(c2nc(-c3ccc4c(c3)OCCCO4)cs2)CC1 do in these assays?
TTR transcr act: 0

How did CCN(CCC(=O)Nc1cc(OC)ccc1OC)Cc1ccccc1 do in these assays?
TTR transcr act: 3

Results for N#Cc1ccccc1S(=O)(=O)N1CCN(c2nc(-c3cccs3)nc3ccccc23)CC1 ?
TTR transcr act: 1

Results for CCOC(=O)[C@]12CCCC3=C1N(CCC3)C(=O)[C@@H](CC(=O)NCc1cccc(C(F)(F)F)c1)C2 ?
TTR transcr act: -2

How did C/C=C\C(=O)Nc1cccc(C2=NOC3(C2)C[C@@H](C(N)=O)N(C(=O)C2(C)CC2)C3)c1 (stereo partly drawn) do in these assays?
TTR transcr act: 2

How did COC(=O)[C@]12C[C@H](CC(=O)N3CCN(C(=O)c4ccco4)CC3)C(=O)N(Cc3cccc4ccccc34)C1=C[C@H](C1CCCC1)O[C@@H]2C do in these assays?
TTR transcr act: -1

What do the screens show for `COc1cccc(NC(=O)Nc2nc3ncccn3c2-c2ccc(F)c(F)c2)c1`?
TTR transcr act: 0

What do the screens show for `C=CCn1cc(-c2cccc(Cl)c2)cc(C#N)c1=O`?
TTR transcr act: -3

How did CN(C)S(=O)(=O)c1cccc(NC(=O)COC(=O)c2cn(-c3ccccc3)nc2-c2ccccc2)c1 do in these assays?
TTR transcr act: 15*; TTR inh HuH7: -16; TTR up confirm: 0

Results for COc1cccc(CSc2nc3cc4c(cc3cc2C)OCCO4)c1 ?
TTR transcr act: 18*; TTR inh HuH7: -11; TTR up confirm: 0

How did CC1CCc2[nH]c3ccc(C(=O)NCC4CCCO4)cc3c2C1 (stereo not drawn) do in these assays?
TTR transcr act: 5

What do the screens show for `O=S(Cc1cc(Sc2ccccc2)nc(-c2ccccc2)n1)c1ccccc1` (stereo not drawn)?
TTR transcr act: 12*; TTR inh HuH7: 12; TTR up confirm: -1

What do the screens show for `Cc1cccc(C(=O)Nc2nc3ncccn3c2-c2ccc(F)cc2)c1`?
TTR transcr act: 5

What do the screens show for `NS(=O)(=O)c1ccc(Cc2ncc(C(F)(F)F)cc2Cl)s1`?
TTR transcr act: 1

How did CCC[C@H]1[C@@H](OC(=O)N2CCN(c3ccccc3)CC2)CC[C@@]23CCCN2C(=O)CCC[C@@H]13 do in these assays?
TTR transcr act: -2

Bioassay records (PubChem)
